In PubChem BioAssay:
The source made the active and inactive calls.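 How the source made its calls: active means inhibition of the reporter signal at or above 50%; inactive means inhibition below 50%.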

test: inhibitors of poly I:C-induced TLR3 signaling, primary screen, cell-based, poly I:C stimulus, luciferase, 10K MLSCN set (AID 602277); details: HEK293-TLR3 RL24 IRF3 luciferase reporter, at 10 µM, stronger effect = higher value

inhibition, inactive:
Nc1nonc1N1CCCCC1 26.3%
CC1NC2(C(=O)N(Cc3ccccc3)c3ccccc32)C2C(=O)N(c3ccccc3)C(=O)C12 (stereo not given) 26%
CCNC(=O)C1CC(=O)N(Cc2ccc3c(c2)OCO3)C(=Nc2ccc(F)cc2)S1 (stereo not given) 16%
N/C(=N/O)c1nc(N2CCCC2)nc(N(c2ccccc2)c2ccccc2)n1 40.9%
O=C(CC1Oc2ccc(Cl)cc2NC1=O)NC1CCCCCC1 (stereo not given) 6.03%
O=C(CSc1n[nH]c(-c2ccco2)n1)Nc1sc2c(c1C(=O)Nc1ccccc1)CCCC2 21.7%
Cc1nc2ccc(S(=O)(=O)NCC(=O)N3CCc4ccccc4C3)cc2s1 -28.9%
CN(C1CCCCC1)S(=O)(=O)c1ccc(S(=O)(=O)N2CCN(CCC#N)CC2)cc1 15.8%
CCOC(=O)C(NC(=O)Nc1ccccc1)(OCC)C(F)(F)F (stereo not given) 30.2%
Cc1ccc(NC(=O)CCC(=O)O)cc1F 24.4%
Cc1cc(C)n(-c2cc(N3CCOCC3)ncn2)n1 0.822%
CC1CCCC(C)N1C(=O)COC(=O)c1ccc[nH]c1=O (stereo not given) 31.4%
COc1ccc(N(CC(=O)Nc2cc(C)ccc2C)S(=O)(=O)c2c(C)nn(C)c2C)cc1 21.3%
Cc1ccc(-c2cc3nc4c(c(=O)n3[nH]2)CCCC4)cc1 -48.6%
CCSc1oc(-c2cccs2)nc1S(=O)(=O)c1ccccc1 34%
CNC(=O)c1nnn(Cc2ccccc2)c1NC(C)=O -3.44%
O=C(CSc1nnc2ccccn12)NCCN1C(=O)CSC1=O 2.81%
CC(=O)Nc1cccc(NC(=O)c2ccco2)c1 26.7%
O=C(CSc1nc2ccsc2c(=O)n1NC(=O)c1ccccc1)Nc1nccs1 0.179%
O=S(=O)(c1ccccc1)N1CCN(S(=O)(=O)c2ccccc2)C1 13.2%
CN(C)S(=O)(=O)c1cccc(C(=O)Nc2cccnc2)c1 10.8%
COc1ccc(Cn2nnnc2CN2CCOCC2)cc1 15.2%
Cc1cc(NS(=O)(=O)c2ccccc2)no1 28.5%
O=C(/C=N/O)NCc1ccncc1 11.3%
Cc1cc(C(=O)NCc2ccc(S(N)(=O)=O)cc2)cs1 10.9%
CCn1cc(C(=O)N2CCOCC2)c(=O)c2cc(S(=O)(=O)N(C)C3CCCCC3)ccc21 28.4%
CCc1nnc(NC(=O)NCN2C(=O)C3C4C=CC(C4)C3C2=O)s1 (stereo not given) 12.4%
CC(=O)c1cc(Cl)ccc1OC(=O)c1ccco1 21%
CCOC(=O)CSc1nc2sc(C)c(C)c2c(=O)n1C 26%
O=C(c1ccco1)N1CCN(CCCCN2C(=O)c3ccccc3C2=O)CC1 36.3%
CS(=O)(=O)N(CC(=O)NCc1ccncc1)Cc1ccc(Cl)cc1 18%
CC1CCc2c(sc(N)c2C(N)=O)C1 (stereo not given) 6.01%
Cc1cc2ccccn2c1C(=O)c1ccncc1 -0.108%
Cc1nnc(SCC(=O)NCCN2C(=O)CSC2=O)s1 19.5%
CCOC(=O)c1cccc(NC(=O)CNS(=O)(=O)c2cccs2)c1 -10.2%
COc1ccc(NC(=O)CS(=O)CC(=O)Nc2cc(Cl)ccc2OC)cc1 (stereo not given) 28.4%
O=C(NCCc1c[nH]c2ccccc12)c1cnc2n(c1=O)CCS2 -79.3%
COc1ccc2c(c1)cc(C(=O)O)n2C 23.7%
COc1cc2c(cc1OC)CN(CC(=O)Nc1cccc(C)c1)CC2 9.94%
COc1ccc(-n2c(=O)[nH]cc(C(=O)Nc3ccc(NC(C)=O)cc3)c2=O)cc1 24.1%
